# Assay outcomes deposited in PubChem BioAssay by The Scripps Research Institute Molecular Screening Center.
# Only some compounds are listed: those with a hit (about 2.4% of all), similar ones and a draw of the others.
# CHO-K1 Ca antag – M1 antagonist counterscreen hit in parental CHO-K1 cells | ATP-induced calcium, Fluo-8 fluorescence | inhibition, % at 3 µM | 0.6% of 360,000 active | AID 602250;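 active = inhibition above a per-plate cutoff, the plate's mean sample inhibition plus 3 SD, cut at about 24% in these data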;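 also: 0% = DMSO plus EC80 ATP and 100% = DMSO alone without ATP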
# M1 antag – human CHRM1 antagonism | AID 588852 | 1.3% of 360,000 active | inhibition, % at 3 µM | P11229 | CHO-K1 hM1, Fluo-8 calcium fluorescence, ACh EC80 antagonist;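 active = percent inhibition above its own plate's cutoff, namely the mean of that plate's compound wells plus 3 SD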;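 also: peak over basal fluorescence ratio during 140 s after agonist addition; 0% = ACh EC80 plus DMSO and 100% = DMSO alone without agonist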
# Target sequence (P11229 whole entry, looked up): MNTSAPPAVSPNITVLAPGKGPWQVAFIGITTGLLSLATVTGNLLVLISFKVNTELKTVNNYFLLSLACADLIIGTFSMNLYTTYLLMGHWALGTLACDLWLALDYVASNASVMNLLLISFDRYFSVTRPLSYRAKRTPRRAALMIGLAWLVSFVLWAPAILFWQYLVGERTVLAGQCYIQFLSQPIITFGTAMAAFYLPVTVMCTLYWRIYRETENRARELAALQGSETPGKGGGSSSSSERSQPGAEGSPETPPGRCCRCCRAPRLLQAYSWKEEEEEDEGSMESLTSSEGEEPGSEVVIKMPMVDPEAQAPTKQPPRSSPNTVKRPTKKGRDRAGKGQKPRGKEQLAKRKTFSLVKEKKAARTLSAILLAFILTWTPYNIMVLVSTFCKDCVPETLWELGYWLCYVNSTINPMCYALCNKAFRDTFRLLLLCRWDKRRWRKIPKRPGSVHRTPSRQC
# CHO-K1 Ca ag – M1 agonist counterscreen hit in parental CHO-K1 cells. activation, % at 3 µM. Fluo-8 calcium fluorescence; scaled to maximal ATP response, vehicle zero. 0.48% of 360,000 active; in the data active = activation above about 15%;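 also: untransfected CHO-K1 host cells lacking M1 receptor as counterscreen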
# M1 PAM – potentiates human M1 receptor response to acetylcholine. AID 588819. activation, % at 3 µM. CHO-K1 hM1, Fluo-8 calcium fluorescence, ACh EC20; 0% = ACh EC20, 100% = maximal ACh. 0.088% of 360,000 active. P11229; in the data active = activation above about 19%, passing the limit was not always enough
# M1 PAM parental – M1 PAM counterscreen hit in parental CHO-K1 cells. ATP EC20, Fluo-8 calcium fluorescence; 0% at ATP EC20, 100% at ATP max. activation, % at 3 µM. 0.02% of 360,000 active;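 active = activation above the run cutoff, the mean activation of all test compounds plus 3 SD, cut at about 40% in these data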;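 also: peak over basal fluorescence ratio in a 140 s read after ATP addition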
# CHRM1 agonist – human M1 muscarinic receptor agonism | CHO-K1 hM1, Fluo-8 calcium fluorescence, agonist mode; 0% DMSO, 100% acetylcholine EC100 | activation, % at 3 µM | 0.33% of 360,000 active | AID 588814;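 active = activation above the run's mean compound activation plus 3 SD, cut at about 16% in these data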;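 also: peak over basal fluorescence ratio within a 140 s kinetic read after compound addition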
# The depositor's hits bear a star; . = no result shown.
SMILES,CHO-K1 Ca antag,M1 antag,CHO-K1 Ca ag,M1 PAM,M1 PAM parental,CHRM1 agonist
CCNc1cc(O)ccc1C,4,-3,0,7,-5,-3
C=Cc1ccc(C(=O)N2CCCC(Nc3ccc4c(c3)OCCO4)C2)cc1 (stereo unspecified),-21,-10,4,11,31,-2
Cc1cc2nc(C)c(=O)n(C)c2cc1C,-1,-13,0,10,2,-6
Cc1nc([N+](=O)[O-])c(N2CCN(C)CC2)n1Cc1ccccc1,11,40*,0,-21,-5,-7
CN(C(=O)COC(=O)c1ccc(S(=O)(=O)N2CCCCCC2)cc1)c1ccccc1,-20,-12,1,6,17,-7
CC1(C)O[C@@H](CC(=O)O)[C@]23CO[C@H](C(=O)[C@]4(C)C2CC[C@@]2(C)[C@H](c5ccoc5)OC(=O)C5O[C@]524)[C@@H]13 (stereo partly specified),-11,-5,0,7,7,-3
Cc1cc(NC(=O)Nc2ccc(Cl)c(Cl)c2)no1,13,9,7,-1,-14,3
CC(C)c1ccc(OCC(O)CNC(C)c2ccccc2)cc1 (stereo unspecified),-8,9,21*,2,24,-3
C#CCOc1ccc(/C=C2/C(=O)N(c3cccc(C(=O)O)c3)N=C2C)cc1OC,26*,-7,-1,9,-19,1
Cc1ccc(S(=O)(=O)C(c2ccccc2)c2c(C)noc2C)cc1 (stereo unspecified),1,-3,0,0,5,-8
CC(C)Cn1cnc2c(SCCc3ccccc3)nc(N)nc21,-20,-10,0,0,12,-1
Cc1nnc(SCC(=O)Nc2cccc(S(=O)(=O)N(C)c3ccccc3)c2)s1,21,36*,14,-19,-6,1
CC(=O)Nc1ccc(C(=O)CN2C(=O)NC3(CCCc4ccccc43)C2=O)c(F)c1 (stereo unspecified),2,1,9,4,5,1
CCNC(=O)N(C)c1c(CC)nc2ccc(C(=O)Nc3cccc(OCC(=O)N(C)C)c3)cn12,14,32*,0,-13,-18,-1
CN(c1ccc(OCC(=O)OCC(=O)NCc2ccco2)cc1)S(=O)(=O)c1ccc2ccccc2c1,2,13,5,-1,5,-3
OC(COc1ccccc1)CN1CCN(C(c2ccccc2)c2ccccc2)CC1 (stereo unspecified),2,23,-1,-24,4,-9
CCCCCCn1c(COc2ccccc2F)nnc1SCC(=O)NC1CCS(=O)(=O)C1 (stereo unspecified),-7,14,2,-5,6,-2
COc1cccc(-c2nc(CS(=O)(=O)CC(=O)NCCCN3CC(C)CC(C)C3)c(C)o2)c1 (stereo unspecified),2,41*,0,-19,-12,-6
N#CCCC(CCC#N)C1=NCCc2ccccc21,-16,-24,2,4,22,-4
CCN(CC)CCN1C(=O)C2C3c4ccccc4C(c4ccccc43)C2C1=O (stereo unspecified),-15,-28,1,7,21,-6
CCOCCCn1cc(C(=O)c2cc(Br)ccc2O)cc(C#N)c1=O,-5,-4,3,12,11,-4
CCc1ccc(C(CNC(=O)c2ccc3c(=O)n(-c4ccccc4F)c(=S)[nH]c3c2)N(C)C)cc1 (stereo unspecified),4,37*,2,-19,-3,-5
Cn1c(CCN2CCCCC2)nc2cc(NC(=O)NC3CCCCC3)ccc21,-21,12,0,-10,18,-5
CC(OC(=O)c1ccc(F)c(S(=O)(=O)N2CCOCC2)c1)C(=O)NC1CCCC1 (stereo unspecified),27*,-7,0,4,-11,-2
O=C(NC(=S)NN1CCOCC1)c1cc(Br)ccc1Cl,9,20,1,-5,-4,-2
SMILES,CHO-K1 Ca antag,M1 antag,CHO-K1 Ca ag,M1 PAM,M1 PAM parental,CHRM1 agonist
CCOC(=O)c1ccc(S(=O)(=O)NCCNCc2ccccc2)cc1,-10,-4,1,-3,24,-8
COc1ccc(NC(=O)Nc2cccc(C(F)(F)F)c2)cn1,26*,13,9,-3,-4,-1
COc1ccc(NC(=O)C2CC3CCC2C3)c(OC)c1 (stereo unspecified),14,-20,0,21,-14,0
COc1ccccc1C(CNC(=O)c1ccc(NS(=O)(=O)c2ccc(F)c(C)c2)cc1)N1CCCC1 (stereo unspecified),-1,22,0,-13,7,-6
Cc1[nH][nH]c(=O)c1C(c1c(C)[nH][nH]c1=O)c1cn(Cc2ccc(Cl)c(Cl)c2)c2ccccc12,0,4,1,10,20,20*
COc1ccc(S(=O)(=O)N2CCCC2=O)cc1N(C)S(C)(=O)=O,-4,-16,4,10,17,-4
Cc1ccc(CN(C)C(=O)c2ccc(S(=O)(=O)N(C)c3ccccc3)cc2)o1,14,40*,2,-17,-22,-1
Nc1c2c(nc3sc4c(c13)CCCCC4)CCCCC2,2,51*,8,-24,1,-6
O=C(N/N=C/c1cc(Br)cc(Br)c1O)c1cccc(N2CCCC2=O)c1,34*,-2,-1,9,1,-9
Cc1cccc(N2C(=O)C(O)=C(C(=O)c3cccs3)C2c2ccc(C(C)C)cc2)n1 (stereo unspecified),-16,-2,1,2,22,21*
COc1cc(C2C=C(c3cccs3)Nc3ncnn32)cc(OC)c1OC (stereo unspecified),4,8,20*,-2,-2,12
O=C(NC1CCSc2ccccc21)c1cccc(OC(F)F)c1 (stereo unspecified),-23,-10,2,5,-8,-9
CC(=O)c1cc2cccc(OC3(C)CCN(Cc4ccc5ccccc5c4)C3)c2o1 (stereo unspecified),-2,0,1,-4,3,-4
CN1C(=O)c2ccc(C(=O)Nc3ccc4c(c3)OCO4)cc2C1=O,37*,-12,0,9,12,-2
CCn1c(=O)c(C(=O)NNC(=O)c2ccccc2)c(O)c2ccccc21,2,-6,19*,2,-8,11
CC1CCN(c2nc3ccccc3n2CC(=O)c2ccccc2)CC1,1,67*,0,-23,3,-5
CC(NC(=O)c1ccccc1NC(=O)CN1CCN(c2ccccc2O)CC1)c1ccccc1 (stereo unspecified),-21,13,4,-5,21,2
COc1ccccc1CNc1ncc(-c2ccc(F)cc2)n1C,9,45*,0,-26,-25,-11
COc1cc2oc(=O)cc(CN3CCOCC3)c2cc1Cl,12,-3,1,6,7,-4
CC1CCCN(C(=O)N2c3ccccc3Sc3ccccc32)C1 (stereo unspecified),-3,3,0,-10,4,-8
